In PubChem BioAssay (Tox21):
Records with an inconclusive call do not appear. Activity calls are given as the source filed them. Calls come from the whole dose curve; as a rule, active = well fitted curve in the direction sought with a large enough effect in the repeat runs; inconclusive = weak or mixed curves; inactive = no such curve, though single readings can be large; an effect the other way counts as inactive or inconclusive.

Assays:
[1] = A CellTox Green Cytotoxicity Assay to monitor cytotoxicity in HepG2 cells - 16 hour (AID 1224876); note: nearly all actives have a fitted effect of over 45% in size
Method in brief: (§1)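 HepG2 cells were seeded together with the CellTox Green dye at 600 cells/well, left 5 h at 37 C/5% CO2, then given compounds in DMSO. Fluorescence from dye bound to dead-cell DNA was read repeatedly over 40 h of treatment at 37 C.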

[2] = qHTS RealTime-Glo MT Cell Viability Assay in HepG2 cells - 32 hour (AID 1224877); note: nearly all actives have a fitted effect of over 55% in size
Method in brief: (§2)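 HepG2 suspension premixed with RealTime-Glo reagents is plated at 600 cells per well and left 5 h at 37 C/5% CO2. Compounds in DMSO then go in, and bioluminescence reflecting viable cell number is recorded over 40 h.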

[3] = A CellTox Green Cytotoxicity Assay to monitor cytotoxicity in HepG2 cells - 24 hour (AID 1224878); note: nearly all actives have a fitted effect of over 45% in size
Method in brief: as §1

[4] = A CellTox Green Cytotoxicity Assay to monitor cytotoxicity in HepG2 cells - 40 hour (AID 1224879); note: nearly all actives have a fitted effect of over 40% in size
Method in brief: as §1

[5] = qHTS RealTime-Glo MT Cell Viability Assay in HEK293 cells - 0 hour (AID 1224880); note: top concentration of the series differs between compounds; nearly all actives have a fitted effect of over 45% in size
Method in brief: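 HEK293 cells mixed with RealTime-Glo reagents (NanoLuc plus cell-permeant prosubstrate) at 600 cells/well, preincubated 5 h at 37 C/5% CO2, then given 23 nL compound in DMSO. Nonlytic luminescence from viable cells was read at 0, 8, 16, 24, 32 and 40 h.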

[6] = A CellTox Green Cytotoxicity Assay to monitor cytotoxicity in HEK293 cells - 32 hour (AID 1224881); note: nearly all actives have a fitted effect of over 40% in size
Method in brief: (§3)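 HEK293 cells premixed with CellTox Green dye were seeded at 600 cells/well and left 5 h at 37 C/5% CO2 before pin transfer of 23 nL compound in DMSO. Fluorescence from dye bound to dead-cell DNA was read during 40 h treatment.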

[7] = A CellTox Green Cytotoxicity Assay to monitor cytotoxicity in HepG2 cells - 0 hour (AID 1224882); note: nearly all actives have a fitted effect of over 35% in size
Method in brief: as §1

[8] = A CellTox Green Cytotoxicity Assay to monitor cytotoxicity in HepG2 cells - 32 hour (AID 1224883); note: nearly all actives have a fitted effect of over 50% in size
Method in brief: as §1

[9] = A CellTox Green Cytotoxicity Assay to monitor cytotoxicity in HEK293 cells - 8 hour (AID 1224884); note: nearly all actives have a fitted effect of over 35% in size
Method in brief: as §3

[10] = qHTS RealTime-Glo MT Cell Viability Assay in HepG2 cells - 16 hour (AID 1224885); note: nearly all actives have a fitted effect of over 50% in size
Method in brief: as §2
% is set by controls: 0 for no effect and ±100 for the full control effect.

CCOC(=O)C(C)(C)C
inactive: Potency [1] | outcome [2] | Potency [3] | Potency [4] | outcome [5] | Potency [6] | Potency [7] | Potency [8] | Potency [9] | outcome [10]

CC(C)C(=O)c1ccccc1
inactive: Potency [1] | outcome [2] | Potency [3] | Potency [4] | outcome [5] | Potency [6] | Potency [7] | Potency [8] | Potency [9] | outcome [10]

O=C(O)c1ccc(OCCN2CCCCC2)cc1
inactive: Potency [1] | outcome [2] | Potency [3] | Potency [4] | outcome [5] | Potency [6] | Potency [7] | Potency [8] | Potency [9] | outcome [10]

CC(=O)c1ccc2c(c1)CCCC2
inactive: Potency [1] | outcome [2] | Potency [3] | Potency [4] | outcome [5] | Potency [6] | Potency [7] | Potency [8] | Potency [9] | outcome [10]

Nc1nc(=O)n([C@@H]2O[C@H](CO)[C@@H](O)[C@@H]2F)cc1I
inactive: Potency [1] | outcome [2] | Potency [3] | Potency [4] | outcome [5] | Potency [6] | Potency [7] | Potency [8] | Potency [9] | outcome [10]

CC1CCC(C(C)(C)S)C(=O)C1 (stereo not drawn)
inactive: Potency [1] | outcome [2] | Potency [3] | Potency [4] | outcome [5] | Potency [6] | Potency [7] | Potency [8] | Potency [9] | outcome [10]

Nc1ccc(S(=O)(=O)Nc2ccccn2)cc1
inactive: Potency [1] | outcome [2] | Potency [3] | Potency [4] | outcome [5] | Potency [6] | Potency [7] | Potency [8] | Potency [9] | outcome [10]

O=c1[nH]c(=O)c2ccccc2o1
inactive: Potency [1] | Potency [3] | Potency [4] | outcome [5] | Potency [6] | Potency [7] | Potency [8] | Potency [9]

CCCCCCCCCCCCCC(=O)OC
inactive: Potency [1] | Potency [3] | Potency [4] | outcome [5] | Potency [6] | Potency [7] | Potency [8] | Potency [9]

CC(C)CCO
inactive: Potency [1] | Potency [3] | Potency [4] | outcome [5] | Potency [6] | Potency [7] | Potency [8] | Potency [9]

CCCOCCOCCOCCO
inactive: Potency [1] | Potency [3] | Potency [4] | outcome [5] | Potency [6] | Potency [7] | Potency [8] | Potency [9] | outcome [10]

COc1ccc(/C=N/NC(=O)c2ccncc2)cc1OC
inactive: Potency [1] | outcome [2] | Potency [4] | outcome [5] | Potency [6] | Potency [7] | Potency [8] | Potency [9] | outcome [10]

NS(=O)(=O)c1cc2c(cc1Cl)NC(C(Cl)Cl)NS2(=O)=O (stereo not drawn)
inactive: Potency [1] | outcome [2] | Potency [4] | outcome [5] | Potency [6] | Potency [7] | Potency [8] | Potency [9] | outcome [10]

C=CCCCCCCCCCCC
inactive: cytotoxicity increase [1] -0.067% [at 6.97 µM] | cytotoxicity [3] 0.49% [at 6.97 µM] | cytotoxicity increase [4] 1.74% [at 6.97 µM] | activity change, negative = cytotoxicity [5] 4.11% [at 6.97 µM] | cytotoxicity increase [6] -0.213% [at 6.97 µM] | cytotoxicity [7] 1.75% [at 6.97 µM] | cytotoxicity increase [8] 1.86% [at 6.97 µM] | cytotoxicity increase [9] 2.18% [at 6.97 µM]

CC(=O)OC(C(=O)c1ccccc1)c1ccccc1 (stereo not drawn)
inactive: Potency [1] | outcome [2] | Potency [4] | outcome [5] | Potency [6] | Potency [7] | Potency [8] | Potency [9] | outcome [10]

OCCCCCCCl
inactive: Potency [1] | Potency [3] | Potency [4] | outcome [5] | Potency [6] | Potency [7] | Potency [8] | Potency [9]

CCCCCCCCOC(C)=O
inactive: Potency [1] | outcome [2] | Potency [4] | outcome [5] | Potency [6] | Potency [7] | Potency [8] | Potency [9] | outcome [10]

O=CO
inactive: cytotoxicity increase [1] -13.8% [at 6.97 µM] | activity change, negative = cytotoxic [2] 7.5% [at 6.97 µM] | cytotoxicity increase [4] -21.3% [at 6.97 µM] | activity change, negative = cytotoxicity [5] 3.48% [at 6.97 µM] | cytotoxicity [7] -9.11% [at 6.97 µM] | cytotoxicity increase [8] -19.2% [at 6.97 µM]

CCCCCC1Nc2cc(C(F)(F)F)c(S(N)(=O)=O)cc2S(=O)(=O)N1 (stereo not drawn)
inactive: Potency [1] | outcome [2] | Potency [4] | outcome [5] | Potency [6] | Potency [7] | Potency [8] | Potency [9] | outcome [10]

Oc1ccccc1Cc1ccccc1O
inactive: Potency [1] | outcome [2] | outcome [5] | Potency [6] | Potency [7] | Potency [9] | outcome [10]

CCOC(=O)CCc1ccccc1
inactive: Potency [1] | outcome [2] | Potency [4] | outcome [5] | Potency [6] | Potency [7] | Potency [8] | Potency [9] | outcome [10]

COc1ccc(N=Nc2cc(C)c(N=Nc3ccc(S(=O)(=O)O)cc3)cc2OC)cc1
inactive: Potency [1] | outcome [2] | Potency [4] | Potency [6] | Potency [7] | Potency [8] | Potency [9]

CCCCOC(=O)C(=O)OCCCC
inactive: Potency [1] | outcome [2] | Potency [4] | outcome [5] | Potency [6] | Potency [7] | Potency [8] | Potency [9] | outcome [10]

C=CCOc1cc(Cl)ccc1C(=O)NCCN(CC)CC
inactive: Potency [1] | outcome [2] | Potency [4] | outcome [5] | Potency [7] | Potency [8] | Potency [9]

CCC(=O)c1ccc(O)cc1
inactive: Potency [1] | Potency [3] | Potency [4] | outcome [5] | Potency [6] | Potency [7] | Potency [8] | Potency [9] | outcome [10]
